# Assay results from PubChem BioAssay (NCI).
# The panel holds about 83,000 compounds, 20% with a hit somewhere; the sample as a whole holds those more often.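 Treatment: one concentration, 48 hours, 96-well format. Scoring: percent growth, with anything below 10 considered active.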 Values without a mark were called inactive. The source made the active and inactive calls.
# Legend:
# Assay in all cases: NCI-60 one-dose screen, 48 h (100 = growth as untreated, 0 = no growth, -100 = all killed)
# NCI-H23 lung = system: NCI-H23 lung
# NCI-H226 lung = settings: 10 µM unless noted
# NCI-H322M lung = settings: 10 µM unless noted
# NCI-H460 lung = system: NCI-H460 lung
# HOP-92 NSCLC = settings: 10 µM unless noted
# A549/ATCC NSCLC = system: A549/ATCC NSCLC
# 786-0 renal = system: 786-0 renal
# COLO 205 colon = system: COLO 205 colon
# DU-145 prostate = system: DU-145 prostate
# K-562 leukemia = settings: 10 µM unless noted
# MALME-3M melanoma = system: MALME-3M melanoma
# MDA-MB-231 breast = system: MDA-MB-231 breast
# RXF 393 renal = system: RXF 393 renal
# SF-268 CNS = system: SF-268 CNS
# SF-295 CNS = system: SF-295 CNS
# SF-539 CNS = system: SF-539 CNS
# UACC-257 melanoma = system: UACC-257 melanoma
# M14 melanoma = system: M14 melanoma
# HOP-62 NSCLC = settings: 10 µM unless noted
# NCI-H522 lung = settings: 10 µM unless noted
structure (smiles),measurement,setting,value
S=c1nc[nH]c2nc[nH]c12,growth,NCI-H23 lung; 10 µM,31.9%
same,growth,NCI-H23 lung; 50 µM,21.3%
same,growth,NCI-H226 lung,46.3%
same,growth,NCI-H322M lung,33% [50 µM]
same,growth,NCI-H460 lung; 10 µM,45.3%
same,growth,NCI-H460 lung; 50 µM,26.9%
same,growth,HOP-92 NSCLC,51% [50 µM]
same,growth,A549/ATCC NSCLC; 10 µM,84.8%
same,growth,A549/ATCC NSCLC; 50 µM,48.2%
same,growth,786-0 renal; 10 µM,17.3%
same,growth,786-0 renal; 50 µM,25.9%
same,growth,COLO 205 colon; 10 µM,35.2%
same,growth,COLO 205 colon; 50 µM,6.94% (active)
same,growth,DU-145 prostate; 10 µM,44.3%
same,growth,DU-145 prostate; 50 µM,25.3%
same,growth,K-562 leukemia,11.9% [50 µM]
same,growth,MALME-3M melanoma; 10 µM,50.1%
same,growth,MALME-3M melanoma; 50 µM,17.4%
same,growth,MDA-MB-231 breast; 10 µM,42.9%
same,growth,MDA-MB-231 breast; 50 µM,40.2%
same,growth,RXF 393 renal; 10 µM,62.8%
same,growth,RXF 393 renal; 50 µM,59.7%
same,growth,SF-268 CNS; 10 µM,39.2%
same,growth,SF-268 CNS; 50 µM,24.7%
same,growth,SF-295 CNS; 10 µM,11.4%
same,growth,SF-295 CNS; 50 µM,18.1%
same,growth,SF-539 CNS; 10 µM,31.2%
same,growth,SF-539 CNS; 50 µM,14.4%
same,growth,UACC-257 melanoma; 10 µM,44.2%
same,growth,UACC-257 melanoma; 50 µM,29.7%
same,growth,M14 melanoma; 10 µM,14.1%
same,growth,M14 melanoma; 50 µM,15.6%
CS(=O)(=O)c1nsc(N)n1,growth,NCI-H23 lung; 10 µM unless noted,94.7%
same,growth,NCI-H226 lung,99.2%
same,growth,NCI-H322M lung,98.4%
same,growth,HOP-62 NSCLC,89.5%
same,growth,NCI-H460 lung; 10 µM unless noted,106%
same,growth,HOP-92 NSCLC,111%
same,growth,NCI-H522 lung,91.1%
same,growth,A549/ATCC NSCLC; 10 µM unless noted,87.7%
same,growth,786-0 renal; 10 µM unless noted,106%
same,growth,COLO 205 colon; 10 µM unless noted,103%
same,growth,DU-145 prostate; 10 µM unless noted,109%
same,growth,K-562 leukemia,98.7%
same,growth,MALME-3M melanoma; 10 µM unless noted,101%
same,growth,MDA-MB-231 breast; 10 µM unless noted,106%
same,growth,RXF 393 renal; 10 µM unless noted,108%
same,growth,SF-268 CNS; 10 µM unless noted,100%
same,growth,SF-295 CNS; 10 µM unless noted,104%
same,growth,SF-539 CNS; 10 µM unless noted,102%
same,growth,UACC-257 melanoma; 10 µM unless noted,84.9%
Nc1ccccc1SC1CC(=O)N(c2ccc(I)cc2)C1=O (stereo not drawn),growth,NCI-H23 lung; 10 µM unless noted,89.8%
same,growth,NCI-H226 lung,102%
same,growth,NCI-H322M lung,108%
same,growth,HOP-62 NSCLC,80.5%
same,growth,NCI-H460 lung; 10 µM unless noted,92.6%
same,growth,HOP-92 NSCLC,100%
same,growth,NCI-H522 lung,77.4%
same,growth,A549/ATCC NSCLC; 10 µM unless noted,87.1%
same,growth,786-0 renal; 10 µM unless noted,105%
same,growth,COLO 205 colon; 10 µM unless noted,95.3%
same,growth,DU-145 prostate; 10 µM unless noted,92.7%
same,growth,K-562 leukemia,82.9%
same,growth,MALME-3M melanoma; 10 µM unless noted,75.6%
same,growth,MDA-MB-231 breast; 10 µM unless noted,91%
same,growth,RXF 393 renal; 10 µM unless noted,115%
same,growth,SF-268 CNS; 10 µM unless noted,84.1%
same,growth,SF-295 CNS; 10 µM unless noted,93.8%
same,growth,SF-539 CNS; 10 µM unless noted,89.6%
same,growth,UACC-257 melanoma; 10 µM unless noted,89.2%
CCC/C(=N/NC(N)=O)c1ccco1,growth,NCI-H23 lung; 10 µM unless noted,99.1%
same,growth,NCI-H226 lung,96.1%
same,growth,NCI-H322M lung,96.5%
same,growth,HOP-62 NSCLC,79.7%
same,growth,NCI-H460 lung; 10 µM unless noted,104%
same,growth,HOP-92 NSCLC,82.7%
same,growth,NCI-H522 lung,76.3%
same,growth,A549/ATCC NSCLC; 10 µM unless noted,93.4%
same,growth,786-0 renal; 10 µM unless noted,89.7%
same,growth,COLO 205 colon; 10 µM unless noted,107%
same,growth,DU-145 prostate; 10 µM unless noted,109%
same,growth,K-562 leukemia,104%
same,growth,MALME-3M melanoma; 10 µM unless noted,83.8%
same,growth,MDA-MB-231 breast; 10 µM unless noted,100%
same,growth,RXF 393 renal; 10 µM unless noted,105%
same,growth,SF-268 CNS; 10 µM unless noted,102%
same,growth,SF-295 CNS; 10 µM unless noted,98.4%
same,growth,SF-539 CNS; 10 µM unless noted,93%
same,growth,UACC-257 melanoma; 10 µM unless noted,98.6%
CN(C)CC(CN(C)C)C(O)c1ccccc1 (stereo not drawn),growth,NCI-H23 lung; 10 µM unless noted,106%
same,growth,NCI-H226 lung,96.6%
same,growth,NCI-H322M lung,103%
same,growth,HOP-62 NSCLC,91.4%
same,growth,NCI-H460 lung; 10 µM unless noted,112%
same,growth,HOP-92 NSCLC,97.9%
same,growth,NCI-H522 lung,76.4%
same,growth,A549/ATCC NSCLC; 10 µM unless noted,91.5%
same,growth,786-0 renal; 10 µM unless noted,96.6%
same,growth,COLO 205 colon; 10 µM unless noted,110%
same,growth,DU-145 prostate; 10 µM unless noted,110%
same,growth,K-562 leukemia,94.5%
same,growth,MALME-3M melanoma; 10 µM unless noted,105%
same,growth,MDA-MB-231 breast; 10 µM unless noted,114%
same,growth,RXF 393 renal; 10 µM unless noted,110%
same,growth,SF-268 CNS; 10 µM unless noted,99%
same,growth,SF-295 CNS; 10 µM unless noted,96.9%
same,growth,SF-539 CNS; 10 µM unless noted,90.7%
same,growth,UACC-257 melanoma; 10 µM unless noted,102%
same,growth,M14 melanoma; 10 µM unless noted,96.4%
O=C(c1ccccc1)C1(Br)CCCCC1,growth,NCI-H23 lung; 10 µM unless noted,98%
same,growth,NCI-H226 lung,87.5%
same,growth,NCI-H322M lung,93.4%
same,growth,HOP-62 NSCLC,96%
same,growth,NCI-H460 lung; 10 µM unless noted,105%
same,growth,HOP-92 NSCLC,88.1%
same,growth,NCI-H522 lung,95.6%
same,growth,A549/ATCC NSCLC; 10 µM unless noted,96.8%
same,growth,786-0 renal; 10 µM unless noted,91.5%
same,growth,COLO 205 colon; 10 µM unless noted,129%
same,growth,DU-145 prostate; 10 µM unless noted,105%
same,growth,K-562 leukemia,98%
same,growth,MALME-3M melanoma; 10 µM unless noted,95.1%
same,growth,MDA-MB-231 breast; 10 µM unless noted,94.3%
same,growth,RXF 393 renal; 10 µM unless noted,113%
same,growth,SF-268 CNS; 10 µM unless noted,92%
same,growth,SF-295 CNS; 10 µM unless noted,93.4%
same,growth,SF-539 CNS; 10 µM unless noted,93.5%
same,growth,UACC-257 melanoma; 10 µM unless noted,98.7%
